Assay results published in ChEMBL document CHEMBL4296183, “CO-ADD screening of NIH NCI Natural Product Set III” (2020).
For part of these data: Measured potencies and affinities stand elsewhere.

Legend:
[1] = system: Staphylococcus aureus; test: Antibacterial activity against Staphylococcus aureus MRSA ATCC 43300 (CO-ADD:GP_020); MIC in CAMBH media using NBS plates, by Resazurin F(560/590); assay type: functional; settings: Concentration 20 uM, ASSAY_TEST Inhibition of Bacterial Growth, detection method Resazurin, Fluorescence (ex560/em590), MEDIA CAMHB, plate type 384well, CORNING #3640, time 18 hr
[2] = system: Acinetobacter baumannii; test: Antibacterial activity against Acinetobacter baumannii ATCC 19606 (CO-ADD:GN_034); MIC in CAMBH media using NBS plates, by Resazurin F(560/590); assay type: functional; settings: Concentration 20 uM, ASSAY_TEST Inhibition of Bacterial Growth, detection method Resazurin, Fluorescence (ex560/em590), MEDIA CAMHB, plate type 384well, CORNING #3640, time 18 hr
[3] = system: Escherichia coli; test: Antibacterial activity against Escherichia coli ATCC 25922 (CO-ADD:GN_001); MIC in CAMBH media using NBS plates, by Resazurin F(560/590); assay type: functional; settings: Concentration 20 uM, ASSAY_TEST Inhibition of Bacterial Growth, detection method Resazurin, Fluorescence (ex560/em590), MEDIA CAMHB, plate type 384well, CORNING #3640, time 18 hr
[4] = system: Klebsiella pneumoniae; settings: Concentration 20 uM; ASSAY_TEST Inhibition of Bacterial Growth; detection method Absorption (OD600); MEDIA CAMHB; plate type 384well; NBS; CORNING #3640; time 18 hr
[5] = system: Candida albicans; settings: 20 µM
[6] = system: Cryptococcus neoformans; settings: Concentration 20 uM; ASSAY_TEST Inhibition of Fungal Growth; detection method Resazurin; Absorption (OD600-OD570); plate type 384well; NBS; CORNING #3640

Structure (SMILES)	Inhibition [1] [%]	Inhibition [2] [%]	Inhibition [3] [%]	Inhibition [4] [%]	Inhibition [5] [%]	Inhibition [6] [%]
COc1cc2c3c(c4ccc(OC)c(OC)c4c2cc1OC)CN1CCC[C@@H]1C3 [TYLOCREBRINE]	23.41	-4.59	1.54	13.12	-1.43	-6.05
CCC1OC(=O)C(C)C(OC2CC(C)(O)C(O)C(C)O2)C(C)C(O)C(C)(O)CC(C)C(=O)C(C)C(O)C1C (stereo not given)	-9.59	-2.14	7.74	3.36	1.65	-12.63
COC(=O)C1C(O)CCC2CN3CCc4c([nH]c5ccccc45)C3CC21 (stereo not given)	7.76	-5.08	5.27	13.74	1.54	-9.85
CC[C@]1(O)C[C@H]2CN(CCc3c([nH]c4ccccc34)[C@@](C(=O)OC)(c3cc4c(cc3OC)N(C=O)[C@H]3[C@@](O)(C(=O)OC)[C@H](OC(C)=O)[C@]5(CC)C=CCN6CC[C@]43[C@@H]65)C2)C1.O=S(=O)(O)O [VINCRISTINE SULFATE]	-14.43	-6.71	2.79	1.69	-0.39	-1.83
COc1cc([C@@H]2c3cc4c(cc3[C@@H](OC3OC5CO[C@@H](c6cccs6)OC5C(O)C3O)[C@H]3COC(=O)[C@H]23)OCO4)cc(OC)c1O (stereo not given in full)	7.05	-1.54	1.68	-0.01	0.54	-9.1
COc1c(O)cc2oc3cc(O)c(CC=C(C)C)c(O)c3c(=O)c2c1CC=C(C)C [MANGOSTIN]	-10.76	-19.44	-3.06	-4.57	-6.96	-8.44
CCCCCC[C@H]([C@H](C)O)n1cnc2c(N)ncnc21.Cl	18.32	-17.98	7.31	-3.55	-0.37	-9.44
CC(C)=CC(=O)OC1C2C(C)C(=O)OC2C(O)C(C)C2C=CC(=O)C21C (stereo not given)	8.65	-2.16	-1.23	13.7	0.18	-5.72
O=c1oc2cc(O)ccc2c2oc3cc(O)ccc3c12 [COUMESTROL]	0.36	-8.94	2.17	-3.39	2.68	17.46
C/C=C/c1cc2c(c(=O)o1)C(=O)[C@@H](O)[C@H](C)O2	-0.66	-9.6	14.21	-6.98	1.1	-12.06
COC(=O)NC1C(C)OC(OC2C/C=C(/C)C3C=CC4C(OC5CC(OC6CCC(OC7CC(O)C(OC8CCC(O)C(C)O8)C(C)O7)C(C)O6)C(OC(C)=O)C(C)O5)C(C)CC(C)C4C3(C)/C(O)=C3/C(=O)OC4(CC(C=O)=CC(O)C4/C=C\2C)C3=O)CC1(C)[N+](=O)[O-] (stereo not given)	-21.61	-13.61	6.38	4.04	4.81	-14.96
COC(=O)[C@@H]1[C@H]2C[C@@H]3c4[nH]c5ccccc5c4CCN3C[C@@H]2CC[C@@H]1O	20.93	-4.53	11.73	-5.72	-3.73	-8.25
CC(=O)Oc1ccc2ccc(=O)oc2c1OC(C)=O	18.68	-10.5	2.34	9	-1.13	-4.56
CC(=O)CCCCn1c(=O)c2c(ncn2C)n(C)c1=O [PENTOXIFYLLINE]	0.21	0.79	9.18	-2.03	4.24	-13.02
Cc1cc2nc3[nH]c(=O)[nH]c(=O)c3nc2cc1C [LUMICHROME]	0.69	-0.84	3.58	12.48	0.84	-5.45
CCCCCCCCCCCCCCCCCCOCC(O)CO (stereo not given) [BATILOL]	16.14	-8.86	0.06	2.79	-1.81	0.87
COc1c2c(cc3c1[C@@H]1Oc4c(ccc(O)c4CC=C(C)C)[C@@H]1CO3)OC(C)(C)C=C2	-1.33	-12.04	1.21	-0.46	5.57	-11.6
CC1=C2[C@H]3OC(=O)[C@@H](C)[C@@H]3CC[C@@]2(C)C=C/C1=N\O	19.54	-5.16	3.05	6.63	-0.24	-9.56
C=C1C(=O)OC2CC3(C)CCCC(C)C3=CC12 (stereo not given)	9.16	-5.59	-1.07	10.15	0.7	-3.97
CCCCCCCCCCCCCCCC(=O)O[C@@H]1[C@@H](C)[C@@]2(O)[C@@H](C=C(CO)C[C@]3(O)C(=O)C(C)=C[C@@H]23)[C@H]2[C@]1(OC(C)=O)[C@]2(C)CO	18.67	-9.19	2.92	11.05	-4.72	-11.83
COC(=O)C1C2CC3c4[nH]c5cc(OC)ccc5c4CCN3CC2CC(OC(=O)CCc2cc(OC)c(OC)c(OC)c2)C1OC (stereo not given)	8.41	-10.91	1.29	-7.51	-0.42	-8.83
CN1CCc2cc3c(cc2C(=O)Cc2ccc4c(c2C1)OCO4)OCO3.Cl [PROTOPINE HYDROCHLORIDE]	14.82	-4.7	3	4.34	-1.7	-6.39
CC(C)c1ccc2c(c1)CC[C@H]1[C@](C)(C(=O)O)CCC[C@]21C [DEHYDROABIETIC ACID]	11.51	-10.79	7.61	-3.77	14	-14.06
CCC1NC(=O)C(NC(=O)c2ncccc2O)C(C)OC(=O)C(c2ccccc2)NC(=O)C2CC(=O)CCN2C(=O)C(Cc2ccccc2)N(C)C(=O)C2CCCN2C1=O (stereo not given)	3.19	-3.49	1.18	4.35	-3.25	-7.49
CC(=O)O.COc1ccc2c(=O)oc3c(OC)cc(CCN(C)C)c4c(=O)oc1c2c34	18.21	-7.25	6.5	15.37	-2.47	-6.47
